# Compounds with a hit are over-represented: about 4% of the library has one in this group of screens.
# TRHR enhancer: allosterically enhances the human TRH receptor. 360,000 tested, 0.66% active. TRHR cells, fluo-8 calcium fluorescence, EC20 TRH enhancement. enhancement, % at 2 µM; in the data active = enhancement above about 30%; note: 0% is about no effect
# Target sequence (P34981 whole entry, looked up): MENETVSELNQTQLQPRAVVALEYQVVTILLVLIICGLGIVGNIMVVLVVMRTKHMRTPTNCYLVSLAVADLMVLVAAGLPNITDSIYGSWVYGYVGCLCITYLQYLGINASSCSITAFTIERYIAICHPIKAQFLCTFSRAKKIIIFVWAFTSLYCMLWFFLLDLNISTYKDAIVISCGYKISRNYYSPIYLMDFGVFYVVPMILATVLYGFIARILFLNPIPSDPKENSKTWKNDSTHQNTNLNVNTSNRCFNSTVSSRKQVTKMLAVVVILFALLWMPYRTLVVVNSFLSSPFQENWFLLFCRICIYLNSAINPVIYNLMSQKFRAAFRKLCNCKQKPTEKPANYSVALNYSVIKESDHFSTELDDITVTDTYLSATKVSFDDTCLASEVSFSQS
#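 Enhancer read-out: after compound pinning and an initial kinetic agonist-mode read, an EC20 of TRH (10 nM final) was injected and fluo-8 calcium signal (Ex 480/Em 530) followed at 1 s/cycle for 100 cycles in TRHR-expressing cells.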
# Glioma ERSR ind: inducers of ER stress response in human glioma cells; U87-MG GRP78 promoter luciferase reporter, 16 h; Potency, µM, without a hit: at the top dose activation, hits mostly activators; 420,000 tested, 0.02% active; AID 602332; active = well fitted activation curve with a large enough effect; note: potency is the fitted concentration of half-maximal effect; series mostly up to about 76 µM; % of control where 0% means no effect; nearly all actives have a fitted effect of over 35% in size
#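 ERSR induction read as luciferase luminescence (Bright-Glo, 10 min at room temperature) in stably transfected human U87-MG glioma cells exposed to compounds for 16 h, using GRP78 as sensor.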
# D1 antagonist: blocks dopamine activation of the human D1 receptor | activity change, negative = inhibition, % at 10 µM | 360,000 tested, 3.2% active | HEK293 TREx D1 cells, calcium flux, dopamine EC80; stronger effect = lower value | P21728; in the data active = activity change below about -30%; note: % is set by controls: 0 for no effect and ±100 for the full control effect
#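 Antagonism measured as reduced calcium response to an EC80 dopamine addition following 180 s compound pre-read; cells were inducible HEK293 Trex D1 plated overnight at 30 C, read kinetically at 1 cycle/sec.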
# D1 ag: human D1 receptor agonism. HEK293 T-REx D1 cells, calcium flux, agonist mode. activation, % at 2 µM. 360,000 tested, 1% active. AID 504660; note: 0% is about no effect
#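 Tetracycline-induced HEK293 TREx D1 cells, force-coupled to calcium signalling, were dye-loaded with a no-wash calcium kit. Compound was pin-added after a 10 s baseline. Fluorescence was read kinetically at 1 cycle/s for 180 s, with calcium rises flagged as agonism.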
# TRHR agonist: activates the human TRH receptor | P34981 | TRHR cells, calcium flux fluo-8, FDSS agonist mode | activation, % at 2 µM | 360,000 tested, 0.18% active | AID 493084; note: 0% is about no effect
#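 TRHR-expressing cells loaded with fluo-8 calcium dye; 23 nL library compound pin-transferred, kinetic FDSS fluorescence (Ex 480/Em 530) recorded about 180 s for agonist-induced calcium release, before a 10 nM TRH EC20 addition for potentiator mode.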
# D1 potentiator: enhances dopamine response at the human D1 receptor. P21728. HEK293 TREx D1 cells, calcium flux, dopamine EC20 potentiation. potentiation, % at 10 µM. 360,000 tested, 0.036% active; in the data active = potentiation above about 30%; note: 0% is about no effect
# The depositor's hits bear a star; x = no result shown; ! = not confirmed by another sample. Cut-off read from the data, not from the text of the source, unless noted: active = activation above about 30%; inactive = the rest.
SMILES,TRHR enhancer,Glioma ERSR ind,D1 antagonist,D1 ag,TRHR agonist,D1 potentiator
CCN1CN(CCc2ccccc2)CNC1=S,-2,-1%,1,1,0,-1
OC(CNCCc1ccc(C(F)(F)F)cc1)COc1cccc2ccccc12 (configuration not stated),4,-14%,12,42*,2,6
O=C(NC1CCCCC1)c1cc2cc(Br)ccc2o1,6,2%,-8,4,-1,3
COc1ccccc1C(=O)NC(=S)NNC(=O)c1sc2ccccc2c1Cl,3,-1%,10,199*,36*,6
CCOC(=O)c1cc(C#N)c(Oc2ccc(F)cc2)nc1-c1ccccc1,1,-5%,-35*,8,1,-2
COc1ccc(CCN2CC(C(=O)NCCc3cccnc3)CCC2=O)cc1 (configuration not stated),-13,-4%,12,1,0,-2
CCCNC(=O)c1ccc2c(=O)c(O)c(-c3ccc(F)cc3)[nH]c2c1,2,-7%,-59*,1,2,-9
COc1ccc(NC(=O)c2oc3ccc(S(=O)(=O)N(C)C4CCCCC4)cc3c2C)cc1Cl,23,2%,-30*,-2,0,0
CCN(CC)C(=O)CSc1nc2c(sc(=S)n2-c2ccc(C)cc2C)c(=O)[nH]1,8,7%,-41*,1,0,-4
O=C(NCCN1CCN(c2cccc(Cl)c2)CC1)c1ccc(CSc2nc3ccncc3[nH]2)cc1,1,-3%,-48*,2,1,-14
CNc1cccccc1=S,6,-3%,-56*,0,-1,1
CCOC(=O)C(Nc1ccc2ccccc2c1)C(=O)OCC,4,4%,-6,3,-1,-6
CN1CCc2sc(NC(=O)Cc3ccccc3)c(C(=O)Nc3ccc(Cl)cc3)c2C1,3,x,-53*,23,1,-6
COC(=O)c1ccc(COc2ccc(/C=N/N3CCN(C)CC3)cc2)cc1,1,1%,6,6,0,-2
O=C(NCCc1c[nH]c2ccccc12)c1ccc([N+](=O)[O-])cc1,19,-1%,-49*,3,0,-9
O=C(CC1Oc2ccccc2NC1=O)NC1CCCC1 (configuration not stated),-1,-3%,-40*,0,1,-4
Cc1ccc(-c2noc(Cn3nc(C(=O)O)c4ccccc4c3=O)n2)cc1,-5,-5%,-3,0,0,0
CCn1nc(C)c(CN2CCC(C(=O)Nc3cccc(-c4cccc(F)c4)c3)CC2)c1C,0,-4%,-20,37*,1,-4
COc1ccc(N(CC(=O)NC2CCCCC2)C(=O)c2ccc(C)s2)c(OC)c1,-8,-1%,-35*,1,-1,x
C=CCOC(=O)C1=C[C@H](c2coc3ccccc3c2=O)C[C@H](OCc2ccc(CO)cc2)O1,-1,0%,22,8,-1,-3
CCNC(=O)CC1C(=O)N(c2cccc(C)c2)C(=O)N1CCC(C)C (configuration not stated),-3,-6%,6,1,1,-5
CCc1ccc(NC(=O)N2CC=C(c3c[nH]c4ccccc34)CC2)cc1,11,x,-19,3,0,2
Cc1ccc(Nc2ccccc2)nn1,-3,-5%,31,0,-1,0
Cc1noc(NS(=O)(=O)c2ccc(N/C=C\C(=O)c3cccc4ccccc34)cc2)c1C,2,6%,19,43*,1,-1
Cc1ccc(SCC(Cc2ccccc2)N2CCN(CC(C)C)CCC2=O)cc1 (configuration not stated),x,-2%,x,x,x,x
SMILES,TRHR enhancer,Glioma ERSR ind,D1 antagonist,D1 ag,TRHR agonist,D1 potentiator
O=C(Cc1cccs1)Nc1ccc(C(=O)O)cc1,2,-2%,-2,5,-2,-1
COc1ccc(Cc2nc(-c3ccncc3)no2)cc1,4,-6%,-9,9,-2,-4
O=C(Nc1ccc(SC(F)F)cc1)c1ccc(F)cc1,-4,2%,-37*,12,0,-11
O=C(NCCc1ccc(O)cc1)c1ccc(Cl)cc1,7,-6%,-32*,1,0,-2
CCOCCc1nn2c(=O)cc(COC(=O)c3cccs3)nc2s1,9,-1%,17,11,-1,-5
CN(CC(=O)Nc1ccc(F)c(F)c1F)c1ncnc2sccc12,-6,-1%,-9,8,0,-11
Cc1cc(C)c(NC(=O)COC(=O)c2ccncc2)c(C)c1,x,-6%,x,x,x,x
CCN(CC)C(=O)CSC(Nc1ccc(F)cc1)=C(C#N)C#N,-2,1%,-16,6,4,0
Cn1ncc2c(NCc3cccc(Cl)c3)ncnc21,-10,-1%,-38*,2,-1,-2
c1coc(CNc2nc(NCc3ccco3)c3ccccc3n2)c1,x,1%,x,x,x,x
COc1ccc(CCC(=O)NCCS(=O)(=O)N2CCN(c3ccccc3OC)CC2)cc1,1,-1%,-33*,19,-1,1
COCCN1CCn2c(nc3cc(NC(C)=O)ccc32)C1,5,4%,-1,1,1,-4
CCN(CC)c1ccc(/C=C2/C(=O)c3ccc(C(=O)O)cc3C2=O)cc1,41*,11%,-6,261*,188*,0
CCCOc1ccc(NC(=O)CC2C(=O)N(c3ccc(OC)cc3)C(=O)N2CCc2ccncc2)cc1 (configuration not stated),2,4%,-42*,1,0,-2
COc1ccc(-c2nc(N)n[nH]2)cc1OC,5,-6%,6,1,-1,-2
COc1ccc(CC(=O)c2ccc(OC)c(OC)c2C)cc1OC,5,4%,-34*,18,1,0
NCCc1cnc[nH]1,-1,-3%,-12,53*!,0,-3
CCOc1ccccc1CN1CCC(Oc2cccc(C(=O)NCCOC)c2)CC1,3,-4%,-48*,3,-1,-8
O=C(NCC(c1cccs1)N1CCOCC1)c1cccc(S(=O)(=O)Nc2ccc(F)cc2)c1 (configuration not stated),x,-2%,x,x,x,x
